Test results: PubChem BioAssay AID2284386 (EPA ToxCast)
Active and inactive are the calls of the source. How the source made its calls: active means hit-call score of the fitted dose curve at least 0.9, where 1 is the maximum; inactive means score below 0.9.

Target: Peroxisome proliferator-activated receptor gamma (Homo sapiens) (UniProt P37231)
Assay: ERF_FR_NR_COA_hPPARG: Eurofins (ERF) Nuclear Receptor (NR) Functional Coactivator Assay for human Peroxisome Proliferator-activated Receptor gamma (PPARg) Agonism, conducted at France lab site
Description: ERF_FR_NR_COA_hPPARG is a biochemical, single-readout assay that uses extracted gene-proteins in a cell-free assay. Measurements were taken 2 hours after chemical dosing in a 384-well plate. See PPARgamma Human NHR Functional Agonist Coactivator Assay, Cerep.ERF_FR_NR_COA_hPPARG is an assay component calculated from the ERF_FR_NR_COA_hPPARG assay. It is designed to measure FRET using a type of binding reporter as detected by fluorescence intensity of Rosiglitazone with fluorimetry technology.Data from the assay component ERF_FR_NR_COA_hPPARG was analyzed at the assay endpoint, ERF_FR_NR_COA_hPPARG, in the positive analysis fitting direction relative to DMSO as the negative control and baseline of activity. Using a type of binding reporter, gain-of-signal activity can be used to understand changes in binding as they relate to gene PPARG. […]
Test compound and/or vehicle is incubated with the 2 nM receptors and coactivator peptide for 180 minutes at room temperature. Determination of the amount of complex formed is read spectrofluorimetrically (excitation: 337 nm, emission: 520/490 nm). Test compound-induced increase fluorescence by 50 percent or more (>/=50%) relative to 1 uM GW1929 response indicates possible PPARgamma receptor agonist activity. […]

Peroxisome proliferator-activated receptor gamma (Homo sapiens), sequence (P37231 whole entry, looked up): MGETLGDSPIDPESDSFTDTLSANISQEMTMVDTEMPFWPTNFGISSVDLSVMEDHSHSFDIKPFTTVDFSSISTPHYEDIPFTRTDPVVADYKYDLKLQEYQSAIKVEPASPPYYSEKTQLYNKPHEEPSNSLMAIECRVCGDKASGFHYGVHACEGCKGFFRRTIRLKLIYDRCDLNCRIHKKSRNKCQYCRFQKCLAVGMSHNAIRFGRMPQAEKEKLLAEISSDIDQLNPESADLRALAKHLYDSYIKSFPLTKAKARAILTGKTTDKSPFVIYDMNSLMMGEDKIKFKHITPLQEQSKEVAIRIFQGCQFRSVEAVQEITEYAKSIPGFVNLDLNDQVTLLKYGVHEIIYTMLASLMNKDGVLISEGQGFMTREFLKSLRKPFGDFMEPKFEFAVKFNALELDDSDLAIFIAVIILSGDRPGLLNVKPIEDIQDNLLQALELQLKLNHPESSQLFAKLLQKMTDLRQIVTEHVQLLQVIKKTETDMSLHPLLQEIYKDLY

In the case of O=S(=O)(O)C(F)(F)C(F)(F)C(F)(F)C(F)(F)C(F)(F)C(F)(F)C(F)(F)C(F)(F)F, the outcome is reported as “inactive”.
